Inconclusive results are not listed. A number with no mark means an inactive call. Activity calls are given as the source filed them. Calls come from the whole dose curve; as a rule, active = well fitted inhibition curve with a large enough effect; inconclusive = small, poorly fitted or top-dose-only effect; inactive = no such curve, though single readings can be large or run the other way.

18 molecules from PubChem BioAssay AID1845226 (National Center for Advancing Translational Sciences (NCATS), 2023) can be followed below.
Potency is the fitted concentration of half-maximal effect.

This test is described as follows: Confirmatory fluorescence-based thiol-reactive (MSTI) qHTS assay for identification of artifact compounds. Particulars: MSTI thiol-reactivity probe, 1 h; series mostly up to 39.2 µM; activity change, negative = inhibition: at the top concentration. The method in brief: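 MSTI 4 uM final, PBS pH 7.4 + 2% DMSO; 1 h RT, dark; Ex/Em 525/598 nm; % inhibition vs Acetyl-MSTI (0%) and MSTI (100%), 4-parameter Hill fit.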
For orientation: Quantitative high-throughput screening tests each substance at several concentrations.
As for `Cc1ccc(NS(=O)(=O)c2cc3c(cc2N2CCC2)NC(=O)CC3)cc1C`, the “activity change, negative = inhibition” value was 102%.
In the case of `CC(C)c1cnc2c(c1SCC(=O)Nc1cccc([N+](=O)[O-])c1)c(=O)n(C)c(=O)n2C`, the “activity change, negative = inhibition” value was 8.16%.
Consider `c1coc(-c2nc3cc4ccccc4cc3nc2-c2ccco2)c1`, for which the Potency was 970 nM (active).
Still for that read-out and setting: the figure for `O=c1cc(-c2cc(O)c(O)c(O)c2)oc2cc(O)cc(O)c12` is 12200 nM (active).
`C=Cc1ccc(Cn2c(C)c(CNCc3cccc(Br)c3)c(C(=O)O)c2C)cc1`: the “activity change, negative = inhibition” value was -1.73%.
On the same count and under the same terms, then `CC(C)c1nn2c(=O)cc(COC(=O)c3cccc(NC(=O)COc4ccc(F)cc4)c3)nc2s1`, with 212%; and `CC1CC(C)CN(c2oc(-c3ccc(OCc4ccc(Cl)cc4)cc3)nc2C#N)C1` (stereo not drawn), with 0.0837%.
Take `Oc1c(C(c2ccccc2F)N2CCN(Cc3ccccc3)CC2)sc2nc(-c3ccco3)nn12` (stereo not drawn): the “activity change, negative = inhibition” value is 101%.
The same measure, in the same setting: the figure for `O=C(CNC(=O)C(c1ccccc1)c1ccccc1)OCC(=O)c1ccc2ccccc2c1` is 122%; for `Cc1ccc(S(=O)(=O)Nc2ccc(F)cc2C(=O)Nc2nc(-c3ccccc3)cs2)cc1` it is 197%; for `CSc1ncc(C(=O)NCc2ccccc2)c(-c2ccccc2)n1` it is 33.3%.
Still for that read-out and setting: the figure for `COc1ccccc1Cc1nc2ccccc2nc1SCC(=O)Nc1c(C)cccc1C` is 5.83%; for `CCOC(=O)C(C)Sc1ccc2nnc(-c3ccc(F)cc3)n2n1` (stereo not drawn) it is 17.3%.
Same read-out and setting: then `COc1ccccc1C(CC(=O)Nc1ccc(F)cc1)c1ccccc1` (stereo not drawn), with 283% [at 78.4 µM]; and `Cc1cc(C(=O)N2CCN(c3cccc(Cl)c3)CC2)c2c(C)nn(-c3ccccc3Cl)c2n1`, with 11.2%.
Turning to `O=S1(=O)N=C(Oc2ccc(Br)cc2)c2ccccc21`, the “activity change, negative = inhibition” value is 10.1%.
The same measure, in the same setting: then `Cc1cn(C2CCC(CO)O2)c(=O)[nH]c1=O` (stereo not drawn), with 11.8%.
For `O=S(=O)(O)c1ccc(N=Nc2cc(S(=O)(=O)O)c3ccccc3c2O)c2ccccc12`, the Potency was 194 nM (active).
